Laboratory results: PubChem BioAssay AID1850 (Southern Research Specialized Biocontainment Screening …, 2009)
The campaign covered roughly 310,000 compounds. About 1,000 (0.32%) were called active. These entries were drawn from the full list. Results with a measured potency or affinity are listed apart. Unmarked numbers belong to inactive results. The rule behind the calls is not given here.

Experiment: Inhibition of PhoP regulon, Salmonella typhi GFP reporter cells, confirmation, 4 h (AID 1850);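 note: 0% = induced wells with vehicle and 100% = uninduced wells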
Conditions: Salmonella Typhi PhoP-promoter GFP reporter, fluorescence, at 50 µM, stronger effect = higher value

Compound	inhibition [%]
CCc1ccccc1NC(=O)COc1cccc(-n2cnnn2)c1	-5.08
CC(C)OCCCNC(=O)c1ccc(NC(=O)C2=CSCCO2)cc1	-8.42
COc1ccc(S(=O)(=O)N2CCN(c3ncccn3)CC2)cc1[N+](=O)[O-]	-20.4
Cc1ccc(Nc2cc(C)nn2-c2nc(C)cc(C)n2)cc1	5.85
Cc1cc(Nc2ccccc2)n(-c2nc3ccccc3[nH]2)n1	-0.39
Cc1cc(C)n(-c2nc(O)cc(=O)[nH]2)n1	-1.88
Cc1cc(C)n(-c2nnc(C)c(=O)[nH]2)n1	-0.21
FC(F)(F)c1cccc(Oc2cc(C(F)(F)F)nc(-c3ccccn3)n2)c1	1.08
CCOc1ccc(N2C(=O)C3ON(c4ccccc4)C(c4cccs4)C3C2=O)cc1 (stereo not drawn)	9.38
CCCCC(=O)N1CCN(c2nc3ccc(F)cc3s2)CC1	-7.63
Nc1ccc2c(c1)C(=O)C(=O)c1ccccc1-2	6.22
Nc1ccc(Br)c2c1C(=O)c1ccccc1C2=O	-1.04
O=C1C(=O)c2ccc(-c3ccccc3)cc2-c2ccccc21	1.01
Cc1cc(C)cc(NC2=C(N)C(=O)c3ccccc3C2=O)c1	-9.49
COc1ccc(/C=C/C(=O)c2ccc(O)cc2)cc1CN1CCOCC1	-8.66
CC(=O)Oc1ccc2c(=O)oc(-c3ccccc3C)nc2c1	-4.89
CN(C)CCOC1c2ccccc2C=Cc2ccccc21	10.7
O=C1N=C2SCCN2/C1=C\c1ccc(Cl)cc1	3.83
O=C(NCc1nc(-c2ccccc2)no1)c1cccs1	-6.48
COc1cccc(/C=N/NC(=O)CN2CC(c3ccccc3)CC2=O)c1O (stereo not drawn)	3.81
COc1cccc(/C=N/NC(=O)CN2CC(c3ccccc3)CC2=O)c1OC (stereo not drawn)	-3.73
COc1cc(OC)c(C2=NOC(C(=O)N3CCc4ccccc4C3)C2)cc1Cl (stereo not drawn)	-5.06
COC(=O)c1cccc(N(CC(=O)NC2CCCCC2)C(=O)CNC(=O)c2cccs2)c1	7.52
COc1ccc(CNc2nc3ccccc3n2CCN2CCCCC2)cc1	-9.45

Compound	inhibition [%]
CCN(CC)c1ccc(CNc2nc3ccccc3n2CCN2CCOCC2)cc1	6.95
COC(=O)N/N=C/c1ccccc1	3.82
COC(=O)N/N=C/c1ccccc1Cl	9.79
O=C(CSc1ccc2c(c1)OCCO2)NC(=O)Cc1ccccc1	-0.51
Cc1cccc(/C=C/c2onc(C)c2S(=O)(=O)N2CCC(C(=O)N3CCCCCC3)CC2)c1	-16.2
CCOC(=O)c1cc2c(=O)n3ccccc3nc2n(C)c1=NC(=O)c1c(-c2c(F)cccc2Cl)noc1C	-5.85
CC1CCCCN1CCCNC(=O)c1ccc(Br)cc1 (stereo not drawn)	8.17
CC(C)CNC(=O)COC(=O)c1ccc(Cl)c(S(=O)(=O)N2CCc3ccccc32)c1	1.54
C[C@H](NCCc1ccc(O)cc1)[C@H](O)c1ccc(O)cc1	-4.37
C[C@@H](NCCc1ccc(O)cc1)[C@@H](O)c1ccc(O)cc1	-9.6
Cc1ccnc(NC(=O)C(C)N2C(=O)c3ccccc3S2(=O)=O)c1 (stereo not drawn)	6.11
CCOc1ccccc1NC(=O)NNC(=O)c1ccc2ccccc2c1	9
O=C(Nc1nnc(-c2ccco2)o1)c1ccc(Cl)s1	2.73
COc1cccc(-c2nnc(NC(C)=O)o2)c1	-10.6
COCCN(C(=O)COC(=O)C1(C)CC1(Cl)Cl)c1c(N)n(Cc2ccccc2)c(=O)[nH]c1=O (stereo not drawn)	-4.07
O=C(NC1CCN(C(=S)Nc2ccc(F)cc2)CC1)C1CCCCC1	1.22
Cc1ccc(CNC(=O)C2CCC(=O)N(Cc3cccc(C(F)(F)F)c3)C2)o1 (stereo not drawn)	-2.94
CCN(CCC(=O)Nc1cc(OC)cc(OC)c1)Cc1ccccc1	-6.75
O=C(CCN(CCO)Cc1ccccc1)Nc1ccc(Br)cc1	20.3
Cc1ccc(NC(=O)CN(C)C2CCCCC2)cc1Cl	17.3
CN(CC(=O)Nc1ccc(Cl)c(Cl)c1)C1CCCCC1	9.2
Cc1ccc(NC(=O)CNCc2ccccc2)c(Br)c1	19.8
Cc1ccc(NC(=O)CNCc2cccs2)cc1Br	2.2
N#Cc1cc(NC(=O)c2ccc(F)cc2)c(=O)n2c1[nH]c1ccccc12	-0.7
